This note sets out measurements from PubChem BioAssay AID489025 (Southern Research Specialized Biocontainment Screening …, 2010).

In all, about 2,300 compounds went through this assay and about 790 (34%) were called active. No rule for the calls is given here. The list shows a part of the results. Results with a measured potency or affinity are listed apart.

A short description of this assay: THP-1 cell cytotoxicity, dose response, cytotoxicity control for non-replicating M. tuberculosis project (AID 489025). The conditions noted are these: THP-1 cell viability; series mostly up to 40 µM.
As for `CCCc1cc(C(=O)Nc2ccccc2SC)no1`, the outcome was inactive.
For `CCOC(=O)c1c(C)nc2cc(C)ccn12`, the result was inactive.
Under `c1ccc(-c2noc(CC3CCCCC3)n2)nc1` stands “inactive”; under `Cc1c(-c2ccc(Br)cc2)nc2ccccn12`, “inactive”.
The same measure for `CCCCCC1CC(CC(=O)NC(=S)Nc2ccc([N+](=O)[O-])cc2)C(=O)O1` (stereo not given): “inactive”; for `O=C(N/N=C/c1ccc[nH]1)c1ccc(Cl)cc1`: “inactive”.
On to `Cc1ccc(-c2nnc(NC3CCCC3)s2)cc1`, for which the outcome was inactive.
The same measure for `CCOC(=O)COc1cc(N)c(Cl)cc1Cl`: “inactive”; for `CCCCc1ccc(NS(=O)(=O)c2c(C)n(C)c(=O)n(C)c2=O)cc1`: “inactive”.
Under `CN1CCN(/N=C/c2ccc(-c3ccc([N+](=O)[O-])cc3Cl)o2)CC1` stands “inactive”.
The same measure for `c1ccc(-c2nnc(SCc3cn4ccsc4n3)o2)cc1`: “inactive”.
In the case of `COC(=O)[C@@H](NC(=O)c1cc(COc2cncc(Cl)c2)on1)c1ccccc1`, the call was inactive.
Under `CCCCCCOc1ccc(C(=O)O)cc1C#N` stands “inactive”.
With `N#CC(C(=O)NCc1ccco1)c1nc2ccccc2nc1N1CCOCC1` (stereo not given), the compound was classed as inactive.
The same measure for `CCOC(=O)C1CCN(c2nc3cc(OC)ccc3cc2C#N)CC1`: “inactive”; for `Cc1ccc(C)c(NC(=O)COC(=O)c2cc3ccccc3oc2=O)c1`: “inactive”.
Under `CC(C)OC(=O)COc1ccc(-c2ccccc2)cc1` stands “inactive”; under `CC(NC(=O)COc1ccc(-c2ccccc2)cc1)C1CCCO1` (stereo not given), “inactive”.
The same measure for `COC(=O)c1ccc(CSc2nnc(-c3ccncc3)o2)o1`: “inactive”; for `COCCCn1c(=NC(=O)c2ccccc2)c(C#N)cc2c(=O)n3cccc(C)c3nc21`: “inactive”; for `O=C(COC(=O)c1ccccn1)Nc1cccc(Cl)c1Cl`: “inactive”.
Regarding `CN(CCCCOc1ccc(F)cc1)Cc1ccccc1`, the outcome was inactive.
Under `O=C(Nc1ccn(Cc2ccccc2)n1)c1ccc(F)cc1` stands “inactive”; under `C=CCN=C1SC(CC)C(=O)N1S(=O)(=O)c1ccc(C)cc1` (stereo not given), “inactive”; under `Cc1ccc(Sc2ccc(/C=C3/C(=O)NN(c4ccccc4)C3=O)o2)cc1`, “inactive”.
As to `Cc1ccc(N=Nc2c(C)[nH]n(C(N)=S)c2=O)cc1C`, the compound was classed as inactive.
On to `O=[N+]([O-])c1ccccc1C1Nc2cccc3cccc(c23)N1`, for which the result was inactive.
The same measure for `CCOc1ccc(NCC(=O)c2ccc(C)cc2)cc1`: “inactive”.
Turning to `Cc1cc(/C=N\NC(=O)c2cccs2)c(C)n1-c1ccc2ncccc2c1`, the compound was classed as inactive.
Under `NC(N)=N/N=C/c1cccc([N+](=O)[O-])c1O` stands “inactive”; under `Cc1cccc(Cc2cnc(NC(=O)C3=NCCN3)s2)c1`, “inactive”.
On to `COc1cc(/C=C2/C(=O)NN(c3ccc(Cl)cc3)C2=O)ccc1OC(=O)c1ccco1`, for which the outcome was inactive.
For `O=C(CCC1CCCCC1)NCc1ccc(F)cc1`, the compound was called inactive.
The same measure for `COC(=O)C1CC(=O)N(c2ccc(OCc3ccccc3Cl)cc2)C1` (stereo not given): “inactive”; for `Cc1nnc(N/N=C/c2ccc(-c3ccccc3F)o2)n1N`: “inactive”.
Under `CN1C(c2ccccc2)CC(=NO)CC1c1ccccc1` (stereo not given) stands “inactive”; under `CC(CN1CCOCC1)OC(=O)c1ccc2c(c1)OCCO2` (stereo not given), “inactive”.
With `O=C(COC(=O)Cc1ccc(Br)cc1)Nc1ccc(N2CCOCC2)cc1`, the compound was classed as inactive.
The same measure for `Cc1[nH]n2c(=O)c3c(nc2c1-c1ccccc1)CCCC3`: “inactive”; for `N/C(=N\OC(=O)CC1CCCCC1)c1ccncc1`: “inactive”; for `CCOC(=O)CN(C#N)c1nc(N(C)C)nc(N(C)C)n1`: “inactive”.
`O=C(N/N=C/c1ccc[nH]1)c1ccc2c(c1)OCO2`: the call was inactive.
Under `O=C(COc1ccc(F)cc1)Nc1ccc2c(c1)OCCO2` stands “inactive”; under `CCOc1ccc(/C=N/OCC(=O)Nc2ccc3c(c2)OCO3)cc1`, “inactive”; under `O=C(N/N=C/c1coc2ccccc2c1=O)c1ccc(Cl)cc1`, “inactive”.
Under `O=C(NCCc1c[nH]c2ccccc12)c1cc2ccccc2oc1=O` stands “inactive”.
The same measure for `Cc1nnc(SCCC(=O)Nc2ccc(Cl)cc2)o1`: “inactive”.
On to `O=C(Cc1ccccc1)Nc1ccc(C(=O)NCC2COc3ccccc3O2)cc1` (stereo not given), for which the compound was classed as inactive.
The same measure for `O=C(Nc1ncc2c(n1)-c1ccccc1OC2)c1ccc(F)cc1`: “inactive”; for `N#Cc1ccc(COC(=O)CCc2c[nH]c3ccccc23)cc1`: “inactive”; for `COc1ccc(OC(=O)CCc2c[nH]c3ccccc23)cc1`: “inactive”.
Under `O=C(COC(=O)CCc1c[nH]c2ccccc12)NCc1ccc(Cl)cc1` stands “inactive”; under `O=C(COC(=O)CCc1c[nH]c2ccccc12)NCc1ccc2c(c1)OCO2`, “inactive”.
Under `Cc1cc(C)c2sc(NC(=O)C3=COCCO3)nc2c1` stands “inactive”.
With `O=c1cc(-c2ccncc2)oc2c1ccc1ccccc12`, the call was inactive.
The same measure for `Cc1ccc(N/N=C2\CS(=O)(=O)N(C)c3ccsc32)cc1`: “inactive”; for `CCCCOC(=O)C1CCCC(C(=O)OCCCC)N1` (stereo not given): “inactive”.
With `CCN1CCC(=NNC(=O)c2ccco2)CC1`, the call was inactive.
For the compound `CCOC(=O)c1ccc(N=CC2=C(O)CC(C)(C)CC2=O)cc1`, the compound was called inactive.
On to `CCCn1nnnc1NC(=O)COc1ccc(Br)cc1`, for which the compound was classed as inactive.
Under `CCCn1nnnc1NC(=O)c1cc(Cl)ccc1Cl` stands “inactive”; under `CCOC(=O)C(C)Oc1cc(Cl)c(C=O)cc1OC` (stereo not given), “inactive”; under `Cc1ccc(N=Nc2c(C)[nH]n(C(N)=S)c2=O)cc1`, “inactive”.
Under `CSc1ccc(N=Nc2c(C)[nH]n(C)c2=O)cc1` stands “inactive”; under `CCc1cc2c(=O)n(C(C)C(=O)OC3CCCCC3)cnc2s1` (stereo not given), “inactive”; under `CC(C)(C)C(=O)COc1ccccc1[N+](=O)[O-]`, “inactive”.
The same measure for `CC1CCCN(CCCOc2ccc([N+](=O)[O-])cc2)C1` (stereo not given): “inactive”; for `COc1ccccc1OCCNC(=O)c1cc([N+](=O)[O-])cc([N+](=O)[O-])c1`: “inactive”.
As to `Cc1cccc(NC(=O)CCSc2nnc(Cc3ccccc3)o2)c1`, the call was inactive.
Under `CCN1C(=O)CC(N2CCC(c3nc4ccccc4[nH]3)CC2)C1=O` (stereo not given) stands “inactive”; under `CCOC(=O)C(=CNNc1cccc(Cl)c1)C(=O)OCC`, “inactive”; under `Cc1ccc2c(c1)c1c3n2CCN=C3CCC1`, “inactive”.
Under `Cc1ccc2[nH]c3c(c2c1)CCCC3NCCO` (stereo not given) stands “inactive”; under `COc1ccc(C2(O)CCN(CCCCOc3ccccc3)CC2)cc1`, “inactive”; under `OCC1(CCOc2ccccc2)CCN(Cc2cc(Cl)ccc2O)CC1`, “inactive”.
In the case of `COc1cc(NCCC(=O)c2cccs2)c(OC)cc1Cl`, the compound was called inactive.
The same measure for `Cc1cc(=O)n2cccc(O)c2n1`: “inactive”.
As to `CC(C)(C)c1ccc(NC(=O)COc2ccc(-n3ccnc3)cc2)cc1`, the call was inactive.
For the compound `Clc1ccc(SCCCCn2ccnc2)cc1`, the result was inactive.
The same measure for `O=C(O)c1ccc(NS(=O)(=O)/C=C/c2ccccc2)cc1O`: “inactive”; for `Cc1cc(C)cc(NC(=O)COC(=O)CC2CCCC2)c1`: “inactive”; for `O=C(COc1ccc(Nc2ccccc2)cc1)OCC(=O)N1CCCCC1`: “inactive”.
Under `COc1cccc(CC2(CO)CCCN(Cc3sc(N4CCCC4)nc3Cl)C2)c1` (stereo not given) stands “inactive”; under `O=C(COc1ccc(Cl)cc1)Nc1ccc(Cl)cn1`, “inactive”.
Under `CCCc1nnc(-c2ccc(OC)cc2)o1` stands “inactive”.
Take `c1ccc(-c2n[nH]c(-c3ccccn3)n2)nc1`: the outcome was inactive.
Under `O=C(COc1ccc(Cl)cc1)Nc1ccccc1Cl` stands “inactive”; under `CC(C)(C)OC(=O)NCCc1nnc(S(=O)(=O)Cc2ccc(Cl)cc2Cl)o1`, “inactive”; under `OCC#CCSc1nnc(-c2ccc(Br)cc2)o1`, “inactive”.
Consider `Cc1cccc(NCc2nnc(-c3ccccc3)o2)c1C`, for which the outcome was inactive.
With `O=C(CCSc1ccccn1)c1ccccc1`, the result was inactive.
Under `CCOc1ccc(-c2ccc(SCC)nn2)cc1` stands “inactive”; under `O=C(NC1CCCC1)c1nc2c(nnn2Cc2cccc(Cl)c2)c(=O)[nH]1`, “inactive”; under `CC(C)(C)c1ccc(OCCC(=O)OCC(=O)NC2CCCCC2)cc1`, “inactive”.
With `CC(C)(C)c1ccc(-c2nc(C#N)c(NCCCn3ccnc3)o2)cc1`, the compound was called inactive.
The same measure for `N#Cc1nc(-c2cccs2)oc1NCCc1ccccc1`: “inactive”; for `CCOCCOC(=O)COc1ccc2c(-c3ccccc3)cc(=O)oc2c1`: “inactive”.
As for `CCc1nnc(NC(=O)CN2CCN(Cc3ccc(F)cc3)CC2)s1`, the result was inactive.
The same measure for `Cc1ccc2nc(NC(=O)COC(=O)c3ccc(Br)o3)sc2c1`: “inactive”; for `CC1CCN(C(=O)COC(=O)CCc2c[nH]c3ccccc23)CC1`: “inactive”.
Under `O=C1/C(=C/c2cccs2)COc2ccccc21` stands “inactive”; under `COc1ccc2c3c(cccc13)OCC2=O`, “inactive”.
As for `O=C(c1ccco1)N1CCN(c2ccc(F)cc2)CC1`, the result was inactive.
The same measure for `O=S(=O)(NCc1cccnc1)c1ccc(Cl)c(Cl)c1Cl`: “inactive”.
With `Cc1cc(C=C2C(=O)NC(=S)NC2=O)c(C)n1C1CCCC1`, the result was inactive.
The same measure for `CCCn1nnnc1NCc1ccc(CC)cc1`: “inactive”.
The same measure for `Cc1ccc(NCCC(=O)c2cccs2)cc1`: “inactive”; for `CCc1ccc(/C=N/NC(=O)c2ccccn2)cc1`: “inactive”.
Under `Cc1ccc(-c2noc(CCCC(=O)Nc3cccnc3)n2)cc1` stands “inactive”; under `O=C(N/N=C/C=C/c1ccccc1)c1ccccn1`, “inactive”; under `CCCCCCCC(=O)NNC(=O)c1ccc(F)cc1`, “inactive”.
`CCCCCCCC(=O)N/N=C(/C)c1c(O)cc(C)oc1=O`: the compound was called inactive.
`CCCCn1nnc(NC(=O)COc2ccc(Cl)c(C)c2)n1`: the outcome was inactive.
The same measure for `CCCOC(=O)c1ccc(NC(=O)c2ccccc2OC)cc1`: “inactive”.
Under `CN1CCC(O)(c2ccc(Cl)cc2)C(C(=O)c2ccc(Cl)cc2)C1` (stereo not given) stands “inactive”; under `CCN(CC)S(=O)(=O)c1ccc(C(=O)OCn2nnc3ccccc3c2=O)cc1`, “inactive”.
Under `C/C(=N\NC(=O)c1ccco1)c1cc(Cl)sc1Cl` stands “inactive”; under `C=C1Cn2c(nnc2-c2ccc(Cl)cc2)S1`, “inactive”; under `Cc1ccc2nc(C)c3c(c2c1)COC3`, “inactive”.
Turning to `O=C(OCn1nnc2ccccc2c1=O)C1CCCCC1`, the call was inactive.
Under `O=C(COc1ccccc1)NC1CCCCC1` stands “inactive”; under `CCOC(=O)COc1ccc2c(c1)C(=O)CC1(CCCCC1)O2`, “inactive”.
The same measure for `CCOc1ccc(NC(=O)CCNC(=O)c2ccc(Br)cc2)cc1`: “inactive”; for `CC1CCN(C(=O)c2ccc(-c3ccccc3Cl)o2)CC1`: “inactive”.
As for `O=C(c1ccc(-c2ccc([N+](=O)[O-])cc2)o1)N1CCN(S(=O)(=O)c2cccs2)CC1`, the result was inactive.
